# Screening results: PubChem BioAssay, National Center for Advancing Translational Sciences (NCATS)
# A selection: hits, their analogues and other compounds. The true share with any hit is near 19%.
# TDP1 cell noCPT = qHTS for Inhibitors of human tyrosyl-DNA phosphodiesterase 1 (TDP1): qHTS in cells in absence of CPT | DT40 Tdp1-/- hTDP1 cells, no CPT, ATP luminescence, 48 h | Potency, µM (titrated, usually from 46.2 µM), without a hit: at the highest dose activity change, negative = growth inhibition, usual class: inhibitors | 420,000 compounds, 15% hits | AID 686978, 2013; also: nearly all actives have a fitted effect of over 55% in size
#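 Seeded 400 DT40-hTDP1 cells/well (vehicle DMSO, no 20 nM CPT); pinned compounds; ≥48 hr at 37 °C; CellTiter-Glo luminescence as viability measure.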
# HT1080-NT tox = kills 2HG-producing HT-1080-NT fibrosarcoma cells; HT-1080-NT fibrosarcoma viability, CellTiter-Glo ATP luminescence, 48 h; Potency, µM (doses to about 46.1 µM), for the others: at the highest dose activity, negative = less viability, most hits filed as cytotoxic; AID 686970; 360,000 compounds, 1.6% hits;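 also: NT is the 2HG producing partner of a matched IDH1 knockdown line; 0% = DMSO-treated cells and -100% = media-only wells without cells; nearly all actives have a fitted effect of over 55% in size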
#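 HT-1080-NT; 750 cells/well; 5% FBS RPMI; 48 h compound, 37 degrees C; CellTiter-Glo luminescence; curve fitting and curve-class assignment.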
# KB-3-1 cytotox = KB-3-1 parental cell cytotoxicity; 400,000 compounds, 1.4% hits; KB-3-1 viability, CellTiter-Glo ATP luminescence, 72 h; Potency, µM (titrated, usually from 46.1 µM), most hits filed as cytotoxic; also: nearly all actives have a fitted effect of over 60% in size
#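 KB-3-1 parental drug-naive adenocarcinoma cells in DMEM/10% FBS, incubated 72 h at 37 C with pin-transferred compounds across a concentration series. Viability by CellTiter-Glo luminescence; concentration-response curves fitted after normalization.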
# DT40 TDP1 CPT = growth inhibition of DT40 Tdp1-/-;hTDP1 cells with camptothecin (screen for TDP1 inhibitors) | Potency, µM (doses to about 46.2 µM), inactives show top-dose activity change, negative = growth inhibition, usual class: inhibitors | 420,000 compounds, 12% hits | chicken DT40 Tdp1-/-;hTDP1 cells + 20 nM CPT, ATP luminescence, 48 h; also: nearly all actives have a fitted effect of over 55% in size
#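 Chicken DT40 Tdp1-/- cells complemented with human TDP1, 400 cells/well, exposed to compounds plus 20 nM camptothecin for at least 48 h at 37 C; viability read as ATP content by CellTiter-Glo luminescence.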
# KB-V1 MDR tox = kills drug-selected multidrug resistant KB-V1 cells; KB-V1 MDR cells viability, CellTiter-Glo, 72 h; Potency, µM (doses to about 46.1 µM), actives largely listed as cytotoxic; 400,000 compounds, 3.4% hits; AID 1347076; also: nearly all actives have a fitted effect of over 60% in size
#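 Luminescent ATP read-out (CellTiter-Glo, 10 min) measures survival of drug-selected KB-V1 MDR cells after 72 h, 37 degrees C compound exposure. Medium: phenol-red-free DMEM, 10% FBS. Values from fitted concentration-response curves.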
# HT1080 IDH1KD tx = toxicity to HT-1080 IDH1 knockdown cells (counter line). AID 686971. 360,000 compounds, 2% hits. HT-1080 IDH1 knockdown viability, ATP luminescence, 48 h. Potency, µM (top dose mostly 46.1 µM), for inactives: top-dose activity, negative = toxicity, hits mostly cytotoxic;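 also: 0% = DMSO wells and -100% = cell-free medium wells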
#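 After a 2 h attachment period, IDH1KD HT-1080 cells took pin-transferred compound for 48 h at 37 °C; ATP-based luminescence after 10 min room-temperature reagent incubation reported viability.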
# * marks the source's active call; other numbers are inactive results; i = inactive; ? = inconclusive; nt = no result given; [ ] = dose if it differs, or a comment. Calls follow the shape of the dose curve; as a rule, active = well fitted curve in the direction sought with a large enough effect; inconclusive = small, poorly fitted or top-dose-only effect, or another doubt; inactive = no such curve, though single readings can be large; an effect the other way counts as inactive or inconclusive. Unless noted, % is scaled to controls: 0 for no effect and ±100 for the full control effect; potency is read from the fitted curve at half-maximal effect.
SMILES,TDP1 cell noCPT,HT1080-NT tox,KB-3-1 cytotox,DT40 TDP1 CPT,KB-V1 MDR tox,HT1080 IDH1KD tx
Cc1ccccc1-c1noc(-c2ccc(N3CCCC3)c([N+](=O)[O-])c2)n1,-14%,nt,i,-9%,i,nt
COc1ccc(NS(=O)(=O)c2cccc(C(=O)N3CCN(S(=O)(=O)c4ccccc4)CC3)c2)cc1,?,-6%,i,?,i,-1%
CCOc1ccc(C(=O)N(Cc2nc(-c3cccc(C)c3)no2)C(C)C)cc1,?,nt,i,21µM*,?,nt
CC(C)Oc1ccc(CN2CCCC(CO)(Cc3ccc(F)cc3)C2)cc1 (stereo not drawn),?,?,i,?,i,29µM*
CC(CN1CCN(CC(C)C(=O)c2ccccc2)CC1)C(=O)c1ccccc1 (stereo not drawn),-18%,-5%,i,?,i,2%
Cc1cccc(C(=O)OCC(=O)Nc2c(C)n(C)n(-c3ccccc3)c2=O)c1,2%,-1%,i,-10%,i,-8%
Nc1nc(SCC(=O)Nc2ccc(Cl)cn2)n[nH]1,-2%,0%,i,-13%,i,0%
CCOC(=O)c1c(C)oc2ncnc(Nc3ccc(OC)c(OC)c3)c12,?,nt,i,?,i,nt
COc1ccc(N(CC(=O)NC(C)(C)C)C(=O)CCC(=O)Nc2nccs2)c(OC)c1,-13%,0%,i,-1%,i,1%
COc1ccc(NC(=O)c2cc(-c3cc(C)c(C)cc3O)n[nH]2)c(OC)c1,?,-3%,i,0%,i,-9%
Cc1c(C(=O)Nc2cc(F)cc(F)c2)cnn1-c1ccccc1,12µM*,0%,i,13µM*,i,0%
Cc1ccc(CSCCNC(=O)c2ccccc2)cc1,-36%,5%,i,-21%,i,0%
CSC[C@@H]1NC(=S)N(c2ccc(C)cc2)C1=O,2.3µM*,-8%,i,5.2µM*,i,3%
O=C(Nc1ncc(Cc2cccc(Cl)c2)s1)c1ccc([N+](=O)[O-])cc1,8.2µM*,-21%,?,?,?,?
COc1cc(NC(=O)CC(C)S(=O)(=O)c2cc3c4c(c2)CCN4C(=O)CC3)cc(OC)c1 (stereo not drawn),-9%,nt,i,-18%,?,nt
O=C(Cc1cccs1)Nc1nnc(SCc2ccc(C(F)(F)F)cc2)s1,?,-15%,i,15µM*,i,-2%
COC(=O)/C=C1/SC(=Nc2ccc(C)cc2C)NC1=O,?,9%,i,-1%,i,9%
NC(=O)CC(NC(=O)c1ccccc1)c1ccc(N2CCN(c3ccccn3)CC2)c([N+](=O)[O-])c1 (stereo not drawn),21µM*,9%,i,21µM*,i,12%
O=C(Nc1ccc(Oc2cccc(C(F)(F)F)c2)nc1)c1ccco1,12µM*,-22%,i,-16%,i,?
COc1cccc(C(=O)NCCS(=O)(=O)NCc2ccc3c(c2)OCO3)c1,-27%,-12%,i,-20%,18µM*,-5%
COc1ccc(NS(=O)(=O)c2ccc(S(=O)(=O)N3CCOCC3)cc2)cc1,16µM*,-15%,i,?,?,-2%
Cc1[nH]n(-c2ccccc2)c(=O)c1C=Nc1ccc(S(=O)(=O)N=C(N)N)cc1,-28%,0%,i,-11%,i,-17%
Cc1ccc(NC2=Nc3ccccc3N3C2=Nc2c(c(C)nn2-c2ccccc2)C3c2ccc(O)c(O)c2)cc1 (stereo not drawn),?,23µM*,?,?,?,?
C[C@@H]1CN([C@H](C)CO)C(=O)c2cc(Br)cnc2O[C@H]1CN(C)C(=O)Nc1ccccc1F,-14%,7%,i,-7%,i,12%
CC(C)(C)OC(=O)NCCCCCNC(=O)c1nc[nH]c1C(=O)N1CCc2ccccc2C1,?,4%,i,?,i,3%
SMILES,TDP1 cell noCPT,HT1080-NT tox,KB-3-1 cytotox,DT40 TDP1 CPT,KB-V1 MDR tox,HT1080 IDH1KD tx
Cc1ccnc(N2CCC(C(=O)Nc3ccc4c(c3)CCC4)CC2)n1,?,14%,i,?,i,12%
O=C(CSc1nc2ccccc2s1)N/N=C/c1cc([N+](=O)[O-])ccc1O,?,-4%,i,?,i,?
CC(=O)Nc1ccc(NC(=O)C2c3ccccc3Oc3ccccc32)cc1,-2%,11%,i,14%,i,6%
N[C@@H](CO)c1nnc([C@H](CCC(=O)O)NC(=O)C2CCNCC2)o1,8%,-25%,i,-25%,?,0%
O=[N+]([O-])c1cc([N+](=O)[O-])c(N2CCOCC2)cc1NCc1ccccc1,18µM*,-16%,i,8.2µM*,i,-17%
O=C(NCCc1ccccn1)C1CCCN1S(=O)(=O)c1ccc(Cl)cc1 (stereo not drawn),-22%,8%,i,-2%,?,9%
CC(C)CNC(=O)c1ccc(-c2ccc(F)c(F)c2)c2ccoc12,18µM*,-11%,i,?,i,-8%
CC1CC(C)(C)NC(=S)N1CCCC(=O)N1CCN(c2ccc(F)cc2)CC1 (stereo not drawn),?,22%,i,-22%,i,9%
COc1ccc(-n2ncc(C(=O)Nc3ccc4c(c3)OCO4)c2C2CCN(C(=O)OC(C)(C)C)CC2)cc1,?,nt,?,?,i,nt
O=C(Cc1ccc(F)cc1)Nc1ccc(S(=O)(=O)N2CCCC2)cc1,?,-9%,i,-27%,i,-1%
COc1ccc(-n2c(=O)[nH]c3cc(C(=O)NCCc4ccc(Cl)cc4)ccc3c2=O)cc1OC,15µM*,0%,i,23µM*,i,-8%
COc1ccc(CCN2C(=O)C3C4CCC(C4=C(C)C)C3C2=O)cc1OC (stereo not drawn),8.2µM*,1%,i,?,?,-3%
C=C(NC(=O)C(=C)NC(=O)c1csc(C2=NC3c4csc(n4)C4NC(=O)c5csc(n5)C(C(C)(O)C(C)O)NC(=O)C5CSC(=N5)C(=CC)NC(=O)C(C(C)O)NC(=O)c5csc(n5)C3(CC2)NC(=O)C(C)NC(=O)C(=C)NC(=O)C(C)NC(=O)C(C(C)CC)NC2C=Cc3c(C(C)O)cc(nc3C2O)C(=O)OC4C)n1)C(N)=O (stereo not drawn),5.2µM*,nt,nt,4.1µM*,nt,nt
COc1ccc2[nH]c(C(=O)O)c(CCN3C(=O)c4cccc([N+](=O)[O-])c4C3=O)c2c1,-5%,7%,i,7%,i,10%
CC(C)(C)c1ccc(OCC(=O)Nc2ccncc2)c(Br)c1,7.3µM*,-28%,?,8.2µM*,?,-26%
COc1cccc(NC(=O)Nc2ccc3c(c2)N(C)C(=O)CS3)c1,21µM*,?,?,?,?,?
COc1ccc(-c2csc(NC(=O)c3ccc(OCC(=O)N4CCOCC4)c(OC)c3)n2)cc1OC,15µM*,-9%,?,16µM*,?,-15%
O=C(Nc1ccncc1)C1CCN(S(=O)(=O)c2ccccc2C(F)(F)F)CC1,26µM*,-17%,nt,15µM*,nt,-23%
COc1ccc(OC)c(N=c2oc3cc(O)ccc3cc2C(N)=O)c1,?,-13%,?,15µM*,?,-10%
CCC(C)c1ccc(NC(=O)C2CCN(c3ccc(C(F)(F)F)cn3)CC2)cc1 (stereo not drawn),?,?,i,?,i,?
